The full list was thinned out, with hits kept by preference.
Shiga inhibitor – A qHTS for Small Molecule Inhibitors of Shiga Toxin | Vero cells, Shiga toxin protein synthesis inhibition reporter | inhibition, % at 38.7 µM | actives 9.2% (n = 290,000); in the data active means inhibition mostly above about 28%, no sharp cut-off; inactive means mostly below about 43%; further: 0% is about no effect
TbPYK inhibitor – qHTS of Trypanosoma Brucei Inhibitors. TbPYK enzyme, Kinase-Glo Plus ATP luminescence, 45 min. pyruvate kinase (Trypanosoma brucei), Q57TT1. actives 0.12% (n = 410,000). Potency, µM (top dose mostly 76.8 µM), inactives show top-dose activity, negative = inhibition, hits mostly inhibitors; further: potency means the concentration at half of the fitted maximal effect; on the % scale 0 is the no-effect control and ±100 the full control effect; nearly all actives have a fitted effect of over 50% in size
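Glycolytic pyruvate kinase of T. brucei was incubated with substrate, test compound and 130 uM ADP for 45 minutes at room temperature. Luminescent Kinase-Glo Plus signal was measured after 10 minutes.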
Cycloheximide cs – Cycloheximide Counterscreen for Small Molecule Inhibitors of Shiga Toxin | cell reporter, cycloheximide protein synthesis inhibition counterscreen | actives 12% (n = 300,000) | AID 2314, 2010 | max response, %; in the data active means max response mostly above about 13%, no sharp cut-off; inactive means mostly below about 14%; further: read at 38.3 µM for the half of the compounds with a filed dose; 0% is about no effect
LmPK inhibitor – qHTS Assay for Inhibitors of Leishmania Mexicana Pyruvate Kinase (LmPK); Potency, µM (titrated, usually from 57.5 µM), without a hit: at the highest dose activity change, negative = inhibition, usual class: inhibitors; actives 0.37% (n = 290,000); Q27686; purified LmPK, Kinase-Glo ATP luminescence, 1 h; further: potency means the concentration at half of the fitted maximal effect; on the % scale 0 is the no-effect control and ±100 the full control effect
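qHTS format; LmPK 0.1 nM; substrates PEP 0.5 mM and ADP 0.1 mM. One-hour room-temperature incubation, then coupled luciferase luminescence; 0.5 nM enzyme wells mark activation.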
FBPA Giardia inh – qHTS Assay for Inhibitors of Fructose-1,6-bisphosphate Aldolase from Giardia Lamblia; actives 0.71% (n = 290,000); Potency, µM (titrated, usually from 59.6 µM), without a hit: top-dose activity, negative = inhibition, most hits filed as inhibitors; purified Giardia FBPA; further: potency means the concentration at half of the fitted maximal effect; on the % scale 0 is the no-effect control and ±100 the full control effect; nearly all actives have a fitted effect of over 55% in size
Target sequence (A8B2U2 whole entry, looked up): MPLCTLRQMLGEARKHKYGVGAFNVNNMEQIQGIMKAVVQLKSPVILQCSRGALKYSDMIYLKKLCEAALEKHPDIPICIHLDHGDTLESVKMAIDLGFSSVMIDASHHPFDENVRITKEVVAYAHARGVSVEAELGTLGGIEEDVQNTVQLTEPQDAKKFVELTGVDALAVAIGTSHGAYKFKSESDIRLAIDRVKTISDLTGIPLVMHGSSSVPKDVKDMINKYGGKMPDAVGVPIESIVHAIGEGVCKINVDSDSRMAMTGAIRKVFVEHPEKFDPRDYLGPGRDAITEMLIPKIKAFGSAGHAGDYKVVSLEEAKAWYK
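40 nM FBPA preincubated 10 min at RT with compound (up to 57.5 uM final), then substrate plus GAPDH/TPI/NAD/arsenate coupling and diaphorase/resazurin added. Fluorescence read after 20 min at RT, 525/598 nm.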
RE007 growth inh – qHTS Assay for Inhibitors of the HIV-1 protein Vpr. S. pombe RE007 Vpr strain, BacTiter-Glo ATP luminescence, 24 h. Potency, µM (series often up to 92.2 µM), inactives show at the top dose activity change, negative = less growth, hits mostly inhibitors. actives 0.21% (n = 360,000). AID 651644, 2012; active means well fitted falling curve with a large enough effect; inconclusive means small, poorly fitted or top-dose-only effect; inactive means no such curve, though single readings can be large or run the other way; further: potency means the concentration at half of the fitted maximal effect; on the % scale 0 is the no-effect control and ±100 the full control effect; nearly all actives have a fitted effect of over 50% in size
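Fission yeast RE007 carrying one integrated HIV-1 vpr copy, seeded at OD 0.01 in PMG+AL medium with 23 nL pinned compound. Grown 24 h at 30 degrees; viability read by BacTiter-Glo luminescence after 5 min.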
Numbers without * were called inactive; u = inconclusive; x = no result shown; + = active, no number. Unless noted, the call rests on the fitted dose curve; in most records, active means well fitted curve in the direction sought with a large enough effect; inconclusive means small, poorly fitted or top-dose-only effect, or another doubt; inactive means no such curve, though single readings can be large; an effect the other way counts as inactive or inconclusive.

SMILES	Shiga inhibitor	TbPYK inhibitor	Cycloheximide cs	LmPK inhibitor	FBPA Giardia inh	RE007 growth inh
COc1ccc(S(=O)(=O)N2CCOCC2)cc1NC(=O)CN1CCN(C)CC1	x	-4%	x	x	x	-2%
Cc1nn(C)cc1/C=C/C(=O)c1ccc(O)cc1	40*	-16%	38*	-16%	2%	-4%
CC(NS(=O)(=O)c1c(N)n(C)c(=O)n(C)c1=O)c1ccccc1 (configuration not stated)	57*	-9%	29*	-4%	x	-15%
Cc1cccc(CNC(=O)c2ccccc2N)c1	33	6%	20*	2%	4%	-1%
CSCCOC(=O)C1=C(C)NC(=O)NC1c1ccc2c(c1)OCO2 (configuration not stated)	-4	-3%	-2	-3%	8%	23%
C/C(CC(=O)N1CCCC1)=N\NC(=O)c1cc2ccccc2cc1O	48	0%	14	9%	13µM*	-1%
CCC(=O)Nc1nnc(CCc2ccccc2)s1	22	1%	13*	2%	-1%	0%
Cc1ccc(-n2nc3c(n2)/C(=N/O)CC/C3=N\O)cc1	48*	-14%	44*	14µM*	-1%	u
CCC1CSC(=Nc2ccc(C)cc2)N1C(=O)CN1C(=O)NC2(CCCC2)C1=O (configuration not stated)	74*	3%	34*	1%	-2%	1%
O=C(CCn1c(=O)[nH]c2ccsc2c1=O)NCc1ccc(F)cc1	-6	-2%	-1	-2%	6%	4%
Brc1ccc(NC2=Nc3ccccc3CC2)cc1	+	-25%	56*	-1%	x	6%
COc1ccc(-n2c(=O)c3c(c4cc(OC)ccc4n3C)n(Cc3cccc(OC)c3)c2=O)cc1	x	4%	x	x	x	x
CNc1oc(-c2cccs2)nc1C#N	16	2%	1	-4%	1%	-18%
CC(=O)c1cccc(NC(=O)c2cc3nc(C)cc(C)n3n2)c1	53*	-4%	27*	-9%	-18%	-17%
O=C(/C=C/c1ccc(Cl)cc1)NCc1cccs1	92*	-7%	53*	-2%	-2%	25%
Cc1ccc(NC(=O)c2sc(N)nc2C)cc1	54*	-6%	37*	-7%	0%	4%
CCc1ccc(CNC(=O)CN2C(=O)CCn3nc(-c4cn(C)c5ccccc45)cc32)cc1	x	-2%	x	x	x	x
COC(=O)c1c(NC(=O)c2ccc(C)o2)sc2c1CCCCC2	73*	-7%	50*	-1%	-10%	8%
Nn1c(SCc2cccc3ccccc23)nnc1-c1ccco1	-14	-4%	7	0%	1%	5%
Cc1ccc(NC(=O)C/C(N)=N/OC(=O)Nc2cccc(C)c2)cc1	x	3%	x	x	x	-7%
COc1ccc(C)cc1Nc1cc(C)nc(C)n1	x	6%	x	x	x	x
Cc1ccc(C(=O)Nc2sc3c(c2C(=O)O)CCCC3)o1	68*	-4%	52*	-4%	x	-17%
O=C(C[n+]1ccc(C(=O)c2ccccc2)cc1)Nc1cccc([N+](=O)[O-])c1	x	7%	x	x	x	-9%
O=C(Nc1nc2cc3c(cc2s1)OCCO3)c1ccc(N2C(=O)CCC2=O)cc1	50*	2%	31*	1%	6%	-17%
CCCCCC(=O)Nc1sc(C)c(C)c1C#N	+	u	42*	1%	-4%	-15%
C/C(=N/NC(=O)c1ccc(-c2ccccc2)cc1)c1cc(O)cc(O)c1	9	2%	18	-4%	x	-26%

High-throughput results from PubChem BioAssay.
